Among the test systems are DU-145 prostate; K-562 leukemia; MALME-3M melanoma; MDA-MB-231 breast; RXF 393 renal; SF-268 CNS; SF-295 CNS; SF-539 CNS; UACC-257 melanoma; M14 melanoma; HCT-15 colon; HT29 colon; SNB-75 CNS; SNB-19 CNS; U251 CNS; PC-3 prostate; SK-MEL-5 melanoma; UACC-62 melanoma; LOX IMVI melanoma; SK-MEL-28 melanoma.
Test in all cases: NCI-60 one-dose screen, 48 h (100 = growth as untreated, 0 = no growth, -100 = all killed)
Settings in all cases: 10 µM unless noted

Compounds without any hit were thinned out: in the full panel of roughly 83,000, 20% have a hit.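 Single-dose data. Exposure time 48 hours. Values below 10 considered active.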 Unmarked numbers belong to inactive results. The source made the active and inactive calls.

Take `O=c1c(-c2nc(-c3ccccc3)c(-c3ccccc3)[nH]2)coc2ccc(F)cc12`: the growth was 46.1% in the test with DU-145 prostate; 32.5% in the test on K-562 leukemia; 52% with MALME-3M melanoma; 64% with MDA-MB-231 breast; 92.3% in the test on RXF 393 renal; 64% in the test on SF-268 CNS. The growth is 71.5% in the test with SF-295 CNS; 70.9% in the test with SF-539 CNS; 77.6% with UACC-257 melanoma; 53.3% in the test with M14 melanoma; 24.3% with HCT-15 colon; 68.1% in the test with HT29 colon. The growth with SNB-75 CNS is 39%; in the test with SNB-19 CNS, 38.8%; in the test on U251 CNS, 47.3%; in the test with PC-3 prostate, 41.9%; in the test on SK-MEL-5 melanoma, 47.7%; with UACC-62 melanoma, 49.9%. The growth in the test with LOX IMVI melanoma was 65.9%; in the test with SK-MEL-28 melanoma, 69.6%.
For the compound `O=C(COc1ccc(/C=C2/C(=O)Nc3ccc(Cl)cc32)cc1)Nc1ccc(Br)cc1`, the growth in the test on DU-145 prostate is -9.85% (active); with K-562 leukemia, 2.94% (active); with MALME-3M melanoma, -41.5% (active); in the test on MDA-MB-231 breast, -33.7% (active); in the test with RXF 393 renal it was -65.7% (active); with SF-268 CNS it was 16.7%. Moreover, the growth was -59.7% (active) in the test on SF-295 CNS; -84.9% (active) in the test with SF-539 CNS; 15.1% in the test with UACC-257 melanoma; -2.56% (active) with M14 melanoma; -23% (active) with HCT-15 colon; -51.3% (active) in the test with HT29 colon. Besides, the growth in the test on SNB-75 CNS was -57% (active); in the test on SNB-19 CNS, 5.08% (active); with U251 CNS it was -88.4% (active); in the test with PC-3 prostate it was -38.9% (active); with SK-MEL-5 melanoma, -14.8% (active); in the test on UACC-62 melanoma it was 0.1% (active). The growth was -89.4% (active) in the test with LOX IMVI melanoma and -26.7% (active) in the test with SK-MEL-28 melanoma.
In the case of `O=C(CSc1nnc(-c2ccc(-c3nc4ccc(Cl)cc4[nH]3)cc2)o1)Nc1ccc(Cl)cc1`, the growth in the test on DU-145 prostate was 6.16% (active); in the test with K-562 leukemia, 11.2%; with MALME-3M melanoma, -23.8% (active); with MDA-MB-231 breast, -51.5% (active); with RXF 393 renal, -49% (active); with SF-268 CNS, 8.68% (active). For the same compound, the growth in the test with SF-295 CNS was 27.6%; in the test on SF-539 CNS, -95.3% (active); in the test with UACC-257 melanoma it was 3.38% (active); with M14 melanoma it was 1.01% (active); in the test with HCT-15 colon, 8.62% (active); in the test on HT29 colon it was 23.1%. Besides, the growth with SNB-75 CNS was 2.16% (active); with SNB-19 CNS, -8.15% (active); in the test on U251 CNS, -74.1% (active); in the test on PC-3 prostate, -24.1% (active); in the test with SK-MEL-5 melanoma, 8.87% (active); in the test with UACC-62 melanoma, -44.8% (active). Besides, the growth is -92.5% (active) with LOX IMVI melanoma and -73.6% (active) in the test on SK-MEL-28 melanoma.
`CC(C)CN1C(=O)/C(=C\C(=O)c2cc3ccccc3oc2=O)c2ccccc21`: the growth is 98.3% in the test with DU-145 prostate; 1.97% (active) in the test on K-562 leukemia; 59% in the test with MALME-3M melanoma; 87.5% with MDA-MB-231 breast; 85.4% in the test on RXF 393 renal; 106% in the test with SF-268 CNS. For the same compound, the growth in the test with SF-295 CNS was 105%; with SF-539 CNS it was 102%; in the test on UACC-257 melanoma it was 106%; in the test on M14 melanoma, 85%; in the test with HCT-15 colon, 45.3%; in the test on HT29 colon it was 114%. Besides, the growth was 82.6% in the test with SNB-75 CNS; 100% in the test with SNB-19 CNS; 106% in the test on U251 CNS; 96.6% in the test with PC-3 prostate; 97% in the test with SK-MEL-5 melanoma; 83.2% with UACC-62 melanoma. Also, the growth is 85.7% with LOX IMVI melanoma and 90.1% in the test on SK-MEL-28 melanoma.
For the compound `O=C(N/N=C/c1ccoc1)c1[nH]c2ccc(Br)cc2c1-c1ccccc1`, the growth in the test with DU-145 prostate is -48.3% (active); in the test on K-562 leukemia, 3.56% (active); with MALME-3M melanoma it was -84.7% (active); with MDA-MB-231 breast, -85.6% (active); with RXF 393 renal, -86.3% (active); in the test on SF-268 CNS it was -56.8% (active). Further, the growth with SF-295 CNS is -97.9% (active); with SF-539 CNS, -97.6% (active); in the test on UACC-257 melanoma, -78.1% (active); in the test with M14 melanoma, -84.6% (active); in the test on HCT-15 colon it was -100% (active); in the test on HT29 colon it was -50.2% (active). Further, the growth in the test with SNB-75 CNS was -79.6% (active); in the test with SNB-19 CNS it was -97.5% (active); with U251 CNS, -81.5% (active); in the test with PC-3 prostate it was -37.3% (active); in the test with SK-MEL-5 melanoma, -97.2% (active); in the test on UACC-62 melanoma it was -99.6% (active). For the same compound, the growth is -100% (active) with LOX IMVI melanoma and -93.7% (active) with SK-MEL-28 melanoma.
On to `CCCCNc1ccc2c3c(cccc13)C(=O)N(NCC(O)COc1ccc3c(C)cc(=O)oc3c1)C2=O` (stereo not given), for which the growth in the test with DU-145 prostate is 89.2%; with K-562 leukemia it was 75.8%; with MALME-3M melanoma, 110%; in the test on MDA-MB-231 breast it was 81.4%; in the test with RXF 393 renal, 91.6%; in the test on SF-268 CNS, 79.6%. Also, the growth was 95.5% in the test with SF-295 CNS; 91.8% with SF-539 CNS; 106% in the test with UACC-257 melanoma; 90.6% in the test on M14 melanoma; 77.3% in the test with HCT-15 colon; 100% in the test with HT29 colon. For the same compound, the growth was 94.1% with SNB-75 CNS; 83.9% in the test with SNB-19 CNS; 96.5% with U251 CNS; 84% in the test with PC-3 prostate; 77.9% with SK-MEL-5 melanoma; 69.2% with UACC-62 melanoma. Moreover, the values for the growth with LOX IMVI melanoma and with SK-MEL-28 melanoma were 81.3% and 103%, respectively.
Turning to `S=C(Nc1ccc(OCc2nc3ccc(Cl)cc3[nH]2)cc1)NC1CCCCC1`, the growth is 7.09% (active) in the test on DU-145 prostate; 5.65% (active) in the test on K-562 leukemia; -21.6% (active) in the test with MALME-3M melanoma; -76.3% (active) in the test with MDA-MB-231 breast; -52.3% (active) in the test on RXF 393 renal; 5.6% (active) with SF-268 CNS. Also, the growth was -15.9% (active) with SF-295 CNS; -79.3% (active) in the test on SF-539 CNS; 33.3% with UACC-257 melanoma; -37.2% (active) in the test on M14 melanoma; -63.4% (active) with HCT-15 colon; -47.2% (active) in the test on HT29 colon. The growth in the test with SNB-75 CNS is 10.7%; in the test on SNB-19 CNS it was 10%; in the test with U251 CNS, -48.1% (active); in the test on PC-3 prostate it was 17.6%; with SK-MEL-5 melanoma, -96.6% (active); in the test with UACC-62 melanoma, -12.7% (active). Also, the growth in the test with LOX IMVI melanoma was -100% (active); in the test on SK-MEL-28 melanoma it was 0.982% (active).
For the compound `CCCCCCCCc1cccc(CC(=O)Nc2ccc(C)cc2C(=O)O)c1`, the growth is 59.4% [25 µM] in the test with DU-145 prostate; 28.9% [25 µM] with K-562 leukemia; 67.7% [25 µM] in the test on MALME-3M melanoma; 66.5% [25 µM] in the test with MDA-MB-231 breast; 104% [25 µM] with RXF 393 renal; 61.9% [25 µM] with SF-268 CNS. In addition, the growth was 35.2% [25 µM] in the test on SF-295 CNS; 37.1% [25 µM] in the test with SF-539 CNS; 71.2% [25 µM] with UACC-257 melanoma; 62.9% [25 µM] with M14 melanoma; 13.2% [25 µM] in the test on HCT-15 colon; 35.9% [25 µM] with HT29 colon. Besides, the growth is 74.1% [25 µM] with SNB-75 CNS; 50.9% [25 µM] in the test on SNB-19 CNS; 38.2% [25 µM] in the test with U251 CNS; 46.8% [25 µM] with PC-3 prostate; 36.5% [25 µM] with SK-MEL-5 melanoma; 49.4% [25 µM] in the test on UACC-62 melanoma. In addition, the results for the growth in the test on LOX IMVI melanoma and with SK-MEL-28 melanoma were 3.4% [25 µM] (active) and 65.5% [25 µM], respectively.

Source of the values: PubChem BioAssay (NCI).
